Experimental data: PubChem BioAssay (NCI)
The panel holds about 83,000 compounds, 20% with a hit somewhere; the sample as a whole holds those more often.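 The endpoint reported here, percent growth, reads 100 for growth as untreated, 0 for no net growth and -100 for all cells dead.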 A number with no mark means an inactive call. The source made the active and inactive calls. How the source made its calls: active means growth percent below 10; inactive means the rest.

Columns and labels:
Experiment in all cases: NCI-60 one-dose screen, 48 h (100 = growth as untreated, 0 = no growth, -100 = all killed)
Conditions in all cases: 10 µM unless noted
NCI-H23 lung = test system: NCI-H23 lung
NCI-H226 lung = test system: NCI-H226 lung
NCI-H322M lung = test system: NCI-H322M lung
HOP-62 NSCLC = test system: HOP-62 NSCLC
NCI-H460 lung = test system: NCI-H460 lung
HOP-92 NSCLC = test system: HOP-92 NSCLC
NCI-H522 lung = test system: NCI-H522 lung
A549/ATCC NSCLC = test system: A549/ATCC NSCLC
786-0 renal = test system: 786-0 renal
COLO 205 colon = test system: COLO 205 colon
DU-145 prostate = test system: DU-145 prostate
MALME-3M melanoma = test system: MALME-3M melanoma
MDA-MB-231 breast = test system: MDA-MB-231 breast
RXF 393 renal = test system: RXF 393 renal
SF-268 CNS = test system: SF-268 CNS
SF-295 CNS = test system: SF-295 CNS
SF-539 CNS = test system: SF-539 CNS
UACC-257 melanoma = test system: UACC-257 melanoma
M14 melanoma = test system: M14 melanoma

Structure (SMILES)	growth (NCI-H23 lung)	growth (NCI-H226 lung)	growth (NCI-H322M lung)	growth (HOP-62 NSCLC)	growth (NCI-H460 lung)	growth (HOP-92 NSCLC)	growth (NCI-H522 lung)	growth (A549/ATCC NSCLC)	growth (786-0 renal)	growth (COLO 205 colon)	growth (DU-145 prostate)	growth (MALME-3M melanoma)	growth (MDA-MB-231 breast)	growth (RXF 393 renal)	growth (SF-268 CNS)	growth (SF-295 CNS)	growth (SF-539 CNS)	growth (UACC-257 melanoma)	growth (M14 melanoma)
COc1cc(-c2nc(C(=O)NCC(=O)NO)nn2-c2ccc(Cl)cc2)cc(OC)c1OC	97.1%	91.8%	118%	93.6%	107%	86.5%	86.8%	90.1%	101%	103%	107%	129%	101%	107%	104%	107%	96.7%	86.8%	101%
NC(=NCCCOc1ccc(Cl)cc1)Nc1ccc(Cl)cc1	23.4%	107%	31.8%	33.9%	48%	21.6%	27.8%	24.1%	58.4%	-65.6% (active)	16.9%	-20.8% (active)	-6.18% (active)	79.3%	36.6%	17.9%	31.4%	6.24% (active)	-35.7% (active)
COc1ccc(CN2c3ccccc3Oc3ccccc32)cc1F	71.8%	101%	91.5%	52.1%	47.6%	66.6%	-13.2% (active)	43.7%	79.2%	41.7%	95.9%	59.2%	53.1%	84.5%	84.7%	33%	64.7%	58.9%	33.6%
CC/C=C\C[C@H](O)C/C=C1/C(=O)C=C[C@@]1(C)C/C=C\CCCC(=O)OC	87.2%	121%	106%	104%	110%	99.6%	81.2%	88.6%	100%	113%	112%	101%	104%	115%	106%	107%	93.6%	87.1%	101%
Cc1cc(N2CCSCC2)nc(NC2CCCC(Nc3ccnc4cc(Cl)ccc34)C2)n1 (configuration not stated)	35.1%	18.2%	-28.8% (active)	-46.2% (active)	-11.2% (active)	-66.1% (active)	-52.5% (active)	7.52% (active)	-91.6% (active)	-74.8% (active)	19.7%	-86.1% (active)	-75.7% (active)	-73.7% (active)	-39.9% (active)	-78.6% (active)	-93.1% (active)	-79.3% (active)	-88.5% (active)
c1ccc2[nH]c(-c3ccc(Nc4nc(N5CCCC5)nc5[nH]ncc45)cc3)nc2c1	-11.3% (active)	98.9%	6.53% (active)	-36.6% (active)	-44.3% (active)	-56.4% (active)	-54.7% (active)	-42.4% (active)	-92.4% (active)	-75.9% (active)	-6.9% (active)	-71.5% (active)	-48.5% (active)	-81.5% (active)	-7.79% (active)	-63.3% (active)	-68.1% (active)	-90.5% (active)	-78% (active)
O=C(Cc1ccc(/C=C/C(=O)c2ncc[nH]2)cc1)Nc1ccccc1	39.8%	87.7%	67.4%	49.9%	11.7%	83.6%	31.2%	57.2%	32.8%	45.5%	17.8%	98.2%	70.7%	42.9%	51.5%	69.7%	-23.3% (active)	97.2%	73.6%
COc1cc2c(cc1O)CC[C@@H]1[C@@H]2CC[C@]2(C)[C@@H](NCCN(C)C)CC[C@@H]12	-77.2% (active)	-86.2% (active)	-91.6% (active)	-76.3% (active)	-84.7% (active)	-81.7% (active)	-94.3% (active)	-81.6% (active)	-84.3% (active)	-71% (active)	-94.3% (active)	-72.5% (active)	-82.6% (active)	-95.7% (active)	-78.8% (active)	-88.5% (active)	-86.5% (active)	-84.9% (active)	-63.7% (active)
